# Assay outcomes from PubChem.
# Sampled rows, rich in hits. Any-hit rate of the full collection: about 5.2%.
# PK Bst – Pyruvate Kinase | purified pyruvate kinase, luminescence ATP production; ribose 5-phosphate activator present at AC10 | Potency, µM | 51,000 tested, 1.2% active | AID 361, 2006; in the data active = potency below about 11 µM; inconclusive = mostly about 12 µM to 25 µM;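 the screen sought inhibitors and activators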;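 also: scaled between full activation by ribose 5 phosphate and full inhibition by luteolin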
# TSHR ag – qHTS Assay for Agonists of the Thyroid Stimulating Hormone Receptor | HEK293-CNG-TSHR cells (CNG channel as cAMP sensor), membrane potential dye, cAMP | Potency, µM (titrated, usually from 57.1 µM), for inactives: at the highest dose activation, usual class: activators | 73,000 tested, 0.48% active | AID 926, 2007; active = well fitted activation curve with a large enough effect in the main read-out, with a control signal flat, not every such curve was filed as active; inconclusive = small, poorly fitted or top-dose-only effect, or a change in a side signal; inactive = no such curve, though single readings can be large or run the other way; % of control where 0% means no effect;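 also: the control signal comes from parental cells without the receptor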
# Target sequence (P16473 whole entry, looked up): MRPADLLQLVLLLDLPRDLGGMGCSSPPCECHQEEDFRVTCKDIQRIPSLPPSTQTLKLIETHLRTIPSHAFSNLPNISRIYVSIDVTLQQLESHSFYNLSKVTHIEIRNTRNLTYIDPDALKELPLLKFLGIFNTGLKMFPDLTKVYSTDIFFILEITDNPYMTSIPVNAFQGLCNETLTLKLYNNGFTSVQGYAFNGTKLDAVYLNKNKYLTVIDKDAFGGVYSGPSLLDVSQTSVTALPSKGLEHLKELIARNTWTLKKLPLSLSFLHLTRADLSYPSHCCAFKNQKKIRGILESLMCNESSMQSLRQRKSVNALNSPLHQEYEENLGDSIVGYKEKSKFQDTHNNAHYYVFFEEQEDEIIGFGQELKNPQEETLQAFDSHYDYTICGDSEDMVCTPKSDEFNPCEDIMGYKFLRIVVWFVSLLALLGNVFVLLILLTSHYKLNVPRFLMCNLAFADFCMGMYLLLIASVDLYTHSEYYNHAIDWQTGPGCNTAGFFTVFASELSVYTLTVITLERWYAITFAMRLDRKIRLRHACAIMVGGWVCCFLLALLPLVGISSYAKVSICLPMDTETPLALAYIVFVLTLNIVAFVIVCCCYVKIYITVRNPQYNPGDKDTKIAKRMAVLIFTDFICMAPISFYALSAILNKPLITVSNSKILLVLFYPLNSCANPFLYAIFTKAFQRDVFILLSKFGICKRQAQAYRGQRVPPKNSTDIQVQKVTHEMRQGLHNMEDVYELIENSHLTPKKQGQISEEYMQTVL
#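 cAMP rise detected as CNG-channel membrane depolarization by fluorescent dye (emission 590 nm), 30 min after compound, following 60 min dye loading containing 100 uM RO 20-1724 at room temperature. Cells: TSHR/CNG HEK 293, with parental CNG HEK 293 as control.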
# Luciferase inh – qHTS Assay for Inhibitors of Firefly Luciferase; Potency, µM (highest dose often 57.1 µM), inactives show at the highest dose activity change, negative = inhibition, actives largely listed as inhibitors; AID 411, 2009; 72,000 tested, 2.2% active; purified firefly luciferase, luminescence, 8 min; Luciferin 4-monooxygenase (Photinus pyralis), P08659; also: % is scaled to controls: 0 for no effect and ±100 for the full control effect; nearly all actives have a fitted effect of over 40% in size
#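 Substrate buffer containing 10 uM ATP (pH 7.2 imidazole, Mg2+, KCl, detergent, BSA) is dispensed, compound pinned in, then luciferase/luciferin detector mix added. After 8 min at ambient temperature, light output is measured.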
# HEK293 cAMP cs – qHTS Assay for Agonists of the Thyroid Stimulating Hormone Receptor: Activators of Intracellular cAMP Concentrations in Parental HEK 293; parental HEK293 CNG cAMP sensor, membrane potential fluorescence; Potency, µM (doses to about 57.1 µM), without a hit: at the top dose activation, most hits filed as activators; 73,000 tested, 2.5% active; also: % of control where 0% means no effect; nearly all actives have a fitted effect of over 55% in size
#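 Parental HEK 293 cells stably expressing a modified CNG channel (no TSHR) report cAMP rise as membrane depolarization. Membrane potential dye with 100 uM RO 20-1724 was loaded for 60 min at room temperature, then compound added for 30 min; fluorescence read at 590 nm.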
# * = called active by the depositor; i = inactive; ? = inconclusive; nt = not tested or not shown; ! = a repeat was not active; [ ] = another dose, or the depositor's remark. Unless noted, calls follow the shape of the dose curve; as a rule, active = well fitted curve in the direction sought with a large enough effect; inconclusive = small, poorly fitted or top-dose-only effect, or another doubt; inactive = no such curve, though single readings can be large; an effect the other way counts as inactive or inconclusive. Potency is read from the fitted curve at half-maximal effect.
SMILES,PK Bst,TSHR ag,Luciferase inh,HEK293 cAMP cs
Cc1nn(-c2ccccc2)c(C)c1C(=O)OC/C(O)=C(\C#N)c1nc2ccccc2[nH]1,>57,0%,0%,-3%
COc1cc2c(cc1OC)CN(Cc1nc3ccsc3c(=O)[nH]1)CC2,>57,1%,5%,-2%
Cc1cc(C)nc(Nc2ccc(N3CCCC3)cc2)n1,nt,-5%,?,2%
COC(=O)CCC(=O)Nc1ccc(C)cc1OC(=O)CCC(=O)OC,nt,-2%,-1%,0%
Cc1cc(NC(=O)COC(=O)c2ccc(S(=O)(=O)N3CCCc4ccccc43)cc2)no1,>57,16µM*,4%,17%
CNCCCC12CCC(c3ccccc31)c1ccccc12,>26,?,-2%[25.5 µM],40µM*!
O=C(c1ccc2c(=O)n(CC3CCCO3)c(=S)[nH]c2c1)N1CCN(c2ccccc2)CC1 (stereo unspecified),>57,14%,2%,28%
CC(=O)C1=C(C)NC(SCC(=O)c2ccccc2)=C(C#N)C1CC(C)C (stereo unspecified),>57,10µM*,-6%,3%
COC(=O)c1ccc(NC(=O)c2ccccc2NS(C)(=O)=O)cc1,nt,-4%,16µM*,-1%
CSc1nc2[nH]c3c(c2c2nncn12)CC(C)(C)OC3,i,nt,-2%[25.5 µM],nt
c1ccc(-c2nc3nc4ccccc4nc3n2Cc2ccco2)cc1,>57,?,-11%,10µM*
Cn1c(Nn2cnnc2)nc2ccccc21,>57,?,3%,3.2µM*
NC(=O)c1ccccc1,nt,?,2%,-4%
COC(=O)[C@@]1(Cc2ccccc2)[C@H]2c3cc(C(=O)N(C)C)n(C[C@H](O)CO)c3C[C@H]2CN1C(=O)c1ccccc1,nt,7%,nt,21%
COc1ccc(NC2c3ccccc3C(=O)N2c2cccnc2)cc1Cl (stereo unspecified),nt,13%,-3%,3%
COc1ccc(Cn2nnnc2C(c2cccs2)N2CCN(c3ccccc3)CC2)cc1 (stereo unspecified),>57,?,0%,?
O=C(Nc1ccc2nc3n(c(=O)c2c1)CCCCC3)c1ccccn1,nt,-6%,13µM*,-2%
O=C(Nc1cccc(F)c1)N1CCCC2(CCN(C(=O)c3cccc(F)c3)CC2)C1,nt,?,-2%[11.4 µM],?
COC(=O)C1=C(C)NC(=O)NC1c1cc(Cl)ccc1OC (stereo unspecified),>57,17%,2%,-2%
CC1CCN(CCCNC(=O)c2coc3nc4ccccc4nc23)CC1,>57,4%,-1%,2%
CCOc1ccccc1N(CC(=O)N1CCOCC1)S(=O)(=O)c1ccccc1,>57,8%,2%,12%
O=C(c1cc(-c2ccc3c(c2)OCO3)on1)N1CCOCC1,?,1%,7.9µM*,3%
COC(=O)c1ccc(COc2nc(C)cc(C)c2C#N)o1,>57,nt,-1%,26%
Cc1nnc(NC(=O)c2ccc3c(c2)C(=O)N(CC2CCCO2)C3=O)s1 (stereo unspecified),nt,?,-21%,?
CC(C)c1cccc2nc3c(c([Si](C)(C)C)c12)Cn1c-3cccc1=O,nt,?,nt,13µM*
SMILES,PK Bst,TSHR ag,Luciferase inh,HEK293 cAMP cs
Cn1ccc2cc3c(cc21)CCN3C(=O)Nc1cccnc1,nt,-14%,25µM*!,-12%
COCCN1Cc2cccc(C(=O)Nc3ccc(C)c(C)c3)c2C1=O,nt,8%,25µM*,9%
c1ccc(-c2ccc(-c3nc(-c4ccncc4)no3)cc2)cc1,nt,-7%,3.2µM*,3%
Cc1noc(C)c1CSc1nc2ccccc2c(=O)n1-c1ccccc1,>57,?,1%,10µM*
CCc1c(C#N)c(SCc2c(C)noc2C)nc2c1C(=O)CC(C)(C)C2,>57,?,1%,13µM*
CCn1c(-c2ccco2)nc2ccccc21,nt,4%,-24%,14%
CCC(C)Sc1nc2c(c(=O)[nH]c(=O)n2C)n1CCc1ccccc1 (stereo unspecified),>57,?,1%,32µM*
CCn1c(=O)cc(OCC(=O)Nc2ccc(Cl)cn2)c2ccccc21,>57,0%[11.4 µM],1%,-2%
O=C(Nc1nc2ccccc2n1Cc1ccc(Cl)cc1)c1ccco1,nt,?,-1%,?
COc1ccc(CC(=O)Nc2nncs2)cc1OC,>57,8%[11.4 µM],-2%,-5%
Cn1cc(S(=O)(=O)Nc2ccc(F)cc2F)c(=O)n(C)c1=O,nt,2.5µM*,6%,19%
